The results in this text go back to PubChem BioAssay.

SMILES strings stand for the structures. Potency and affinity values are given separately. Inconclusive results are not listed. A number with no mark means an inactive call.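 The calls were made as follows, unless noted: active = signal drop whose fitted half-maximal concentration is at most twice the top valid dose, in every test run; inconclusive = mixed calls across runs, poor fit, or flat 30 to 70% inhibition; inactive = wrong direction, flat within 30%, or potency beyond limit.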

A short description of one assay: RMG-1 ovarian cancer cell viability loss – cherry-pick, dose response (AID 687029).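 Also: cells exposed to compound for 96 hours.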 The settings on record: RMG-1 viability, CellTiterGlo ATP luminescence, 96 h; series mostly up to 35 µM; activity change, negative = inhibition: at the top concentration. In general terms: Cellular ATP, detected with luciferase, serves as a proxy for viable cell number.
As to `Cc1[nH]nc2nc(SCC(=O)NC3CCCCC3)n(-c3ccc(Br)cc3)c(=N)c12`, the “activity change, negative = inhibition” value is 42.2%.

In the case of `O=C(Nc1nc(-c2cccs2)c(-c2cccs2)s1)C1(c2ccccc2)CC1`, the “activity change, negative = inhibition” value is 15.6%.

As for `CCOC(=O)Nc1ccc2c(c1)N(C(=O)CCCl)c1ccccc1[S@]2=O`, the “activity change, negative = inhibition” value was 24.1%.

Regarding `O=C(Nc1ccc(Cl)cc1)Nc1ccc(N2CCCC2)c(S(=O)(=O)Nc2ccccc2Cl)c1`, the “activity change, negative = inhibition” value was 17.9%.

On to `Cc1ccc(-c2cn3cc(C)ccc3n2)cc1`, for which the “activity change, negative = inhibition” value was 46.6%.

As for `CCc1ccc(CNC(=O)C2CCCN(c3nnc(C)c4c(C)n(-c5ccccc5)nc34)C2)cc1` (stereo not given), the “activity change, negative = inhibition” value was 17.9%.

For the molecule `CCO[C@H]1OC(C(=O)N2CCN(Cc3ccccc3)CC2)=C[C@@H](c2ccc(C(F)(F)F)cc2)[C@@H]1CCCO`, the “activity change, negative = inhibition” value was 9.29%.

In the case of `C[C@@H](NC(=O)c1nc[nH]c1C(=O)N[C@@H](Cc1ccccc1)C(=O)OC(C)(C)C)c1ccccc1`, the “activity change, negative = inhibition” value is 17.7%.

For `CC(=O)N1CCN(c2ccc(NC(=O)c3ccc([N+](=O)[O-])o3)cc2Cl)CC1`, the “activity change, negative = inhibition” value is 11%.

`N=c1n(Cc2ccccc2)c2ccccc2n1CC(O)COc1ccc(Cl)cc1Cl` (stereo not given): the “activity change, negative = inhibition” value was 7.21%.

`COc1ccc(C(=O)N/N=C/c2ccc(OC)c(CN3CCN(c4ccc(F)cc4)CC3)c2)cc1`: the “activity change, negative = inhibition” value is 50%.

`CCCCn1cnc2c(c(-c3ccccc3)c(-c3ccccc3)n2Cc2ccco2)c1=N`: the “activity change, negative = inhibition” value was 26%.

Turning to `FC(F)(F)c1nnc2c(Sc3ccccc3)nc3ccc(Cl)cc3n12`, the “activity change, negative = inhibition” value was 17.1%.

Consider `C=C1C2(C(=O)Nc3ccc(SC(F)F)cc3)CCC(C2)C1(C)C` (stereo not given), for which the “activity change, negative = inhibition” value was 23.6%.

On to `COc1ccc(O)c(/C=N/NC(=O)c2ccc(N3CCCC3=O)cc2)c1`, for which the “activity change, negative = inhibition” value was -0.31%.

Consider `O=C(Nc1cccc(F)c1)N1CCCCN2[C@@H](CO)[C@H](c3ccc(C#Cc4ccccc4)cc3)[C@@H]2C1`, for which the “activity change, negative = inhibition” value is 22.1%.

In the case of `C[C@@H]1CCCCO[C@@H](CN(C)Cc2ccc3c(c2)OCO3)[C@H](C)CN([C@@H](C)CO)C(=O)c2cc(NC(=O)Nc3ccc(C(F)(F)F)cc3)ccc2O1`, the “activity change, negative = inhibition” value is 15.1%.

`CC(C)=CCC/C(C)=C/CNC(=O)C[C@H]1C[C@H](C(=O)N2CCOCC2)[C@@]2(C)c3[nH]c4ccc(Cl)cc4c3CCN2C1=O`: the “activity change, negative = inhibition” value was 30.9%.

Consider `C#CCN(C[C@H]1[C@H](OC(=O)Nc2c(C)noc2C)[C@H](OC(=O)Nc2c(C)noc2C)C[C@@H](C(=O)OC)[C@H]1C(=O)OC)S(=O)(=O)c1ccc(C)cc1`, for which the “activity change, negative = inhibition” value is 15.2%.

Consider `O=C(NCCC1CCCCN1S(=O)(=O)c1ccc(Cl)cc1)C(=O)NCc1ccncc1` (stereo not given), for which the “activity change, negative = inhibition” value was 18.7%.

`C[C@H]1CCCCO[C@@H](CN(C)Cc2ccc(C(F)(F)F)cc2)[C@@H](C)CN([C@@H](C)CO)C(=O)c2cc(NS(=O)(=O)c3ccc(Cl)cc3)ccc2O1`: the “activity change, negative = inhibition” value is 5.21%.

Regarding `O=C(NCc1cccnc1)/C(=C\c1ccc(-c2ccc(Cl)c(Cl)c2)o1)S(=O)(=O)c1ccccc1`, the “activity change, negative = inhibition” value was 45.4%.

For `C=CC(=O)N1C/C(=C/c2ccc(Cl)cc2)C(=O)/C(=C\c2ccc(Cl)cc2)C1`, the “activity change, negative = inhibition” value was 29.7%.

Take `CCc1ccc2[nH]c3nc(N/N=C/c4ccc(O)cc4O)nnc3c2c1`: the “activity change, negative = inhibition” value is 38.1%.

Turning to `COc1ccc(-c2cc(-c3ccccc3)c(C#N)c(S(C)(=O)=O)n2)cc1`, the “activity change, negative = inhibition” value was 18.1%.

With `COc1ccccc1N1CCN(Cc2cc(Br)c(O)c3ncccc23)CC1`, the “activity change, negative = inhibition” value was 36.6%.

As for `O=C(Nc1cccc(C2=NCCN2)c1)Nc1cccc(C2=NCCN2)c1`, the “activity change, negative = inhibition” value is 30.5%.

As for `Cc1ccc(S(=O)(=O)CCC(=O)c2ccc(O)cc2O)cc1`, the “activity change, negative = inhibition” value was 5.25%.

As to `CCN(c1nc(N)c(C(=O)N=C(N)N)nc1Cl)C(C)C`, the “activity change, negative = inhibition” value is 54.1%.

In the case of `O=C1c2c(O)ccc(O)c2C(=O)c2c(NCCNCCO)ccc(NCCNCCO)c21`, the “activity change, negative = inhibition” value is 30.9%.

On to `COc1ccc(COC(=O)c2cc([N+](=O)[O-])ccc2N2CCOCC2)cc1F`, for which the “activity change, negative = inhibition” value is 19%.

`O=C(N/N=C/c1ccc(O)cc1)c1[nH]c2ccc(Br)cc2c1-c1ccccc1`: the “activity change, negative = inhibition” value is 36.3%.

For `N#Cc1ccc(NC(=O)COC(=O)C2CCC2)cc1`, the “activity change, negative = inhibition” value is 24.3%.

On to `CN(Cc1ccccc1)N=Nc1nc[nH]c1C(N)=O`, for which the “activity change, negative = inhibition” value is 34.8%.

On to `Cc1ccc(S(=O)(=O)c2nc(S(=O)(=O)c3ccccc3)sc2N2CCN(C)CC2)cc1`, for which the “activity change, negative = inhibition” value was 45.3%.

For the molecule `C=C1C(=O)[C@@]23[C@H](O)C[C@@H]4C(C)(C)CC[C@H](O)[C@@]4(C)[C@@H]2CC[C@@H]1[C@H]3O`, the “activity change, negative = inhibition” value is 31.3%.

For `O=C(Nc1cccc(NC(=O)c2ccccc2Cl)c1)c1ccc([N+](=O)[O-])o1`, the “activity change, negative = inhibition” value was 34.4%.

`O=C(C[C@@H]1C[C@H]2c3cc(NS(=O)(=O)c4ccc(F)cc4)ccc3O[C@H]2[C@@H](CO)O1)NCc1ccc(Oc2ccccc2)cc1`: the “activity change, negative = inhibition” value was 23.7%.

Turning to `CC(C)OCCCNC(=O)c1cccc(NC(=O)c2ccccc2)c1`, the “activity change, negative = inhibition” value was 31.1% [at 16 µM].

For the molecule `Cc1ccc(C)c(N2CCN(C(=O)CCCCCn3c(=S)[nH]c4ccc(N5CCOCC5)cc4c3=O)CC2)c1`, the “activity change, negative = inhibition” value was 21.7%.

Another assay in a line: IOSE-T80 viability loss, PAX8-independent line – cell-based, cherry-pick, selectivity assay for PAX8 inhibitor project, dose response (AID 687032;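 active = fitted half-maximal concentration for viability loss no higher than twice the top valid dose, in every repeat run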;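 also: cells exposed to compound for 96 h before reading; 0% = neutral control wells and -100% = 2 µM mitoxantrone kill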). The note with it: CellTiterGlo ATP luminescence, 96 h; series mostly up to 35 µM; activity change, negative = viability loss: at the top concentration.
Turning to `Cc1[nH]nc2nc(SCC(=O)NC3CCCCC3)n(-c3ccc(Br)cc3)c(=N)c12`, the “activity change, negative = viability loss” value is 6.3%.

In the case of `O=C(Nc1nc(-c2cccs2)c(-c2cccs2)s1)C1(c2ccccc2)CC1`, the “activity change, negative = viability loss” value is 3.63%.

In the case of `CCOC(=O)Nc1ccc2c(c1)N(C(=O)CCCl)c1ccccc1[S@]2=O`, the “activity change, negative = viability loss” value was 3.41%.

Regarding `O=C(Nc1ccc(Cl)cc1)Nc1ccc(N2CCCC2)c(S(=O)(=O)Nc2ccccc2Cl)c1`, the “activity change, negative = viability loss” value is 9.46%.

As to `Cc1ccc(-c2cn3cc(C)ccc3n2)cc1`, the “activity change, negative = viability loss” value is 25.8%.

On to `CCc1ccc(CNC(=O)C2CCCN(c3nnc(C)c4c(C)n(-c5ccccc5)nc34)C2)cc1` (stereo not given), for which the “activity change, negative = viability loss” value was 17.9%.

Regarding `CCO[C@H]1OC(C(=O)N2CCN(Cc3ccccc3)CC2)=C[C@@H](c2ccc(C(F)(F)F)cc2)[C@@H]1CCCO`, the “activity change, negative = viability loss” value is 11.5%.

With `C[C@@H](NC(=O)c1nc[nH]c1C(=O)N[C@@H](Cc1ccccc1)C(=O)OC(C)(C)C)c1ccccc1`, the “activity change, negative = viability loss” value was 2.11%.

`CC(=O)N1CCN(c2ccc(NC(=O)c3ccc([N+](=O)[O-])o3)cc2Cl)CC1`: the “activity change, negative = viability loss” value is 9.02%.

As to `N=c1n(Cc2ccccc2)c2ccccc2n1CC(O)COc1ccc(Cl)cc1Cl` (stereo not given), the “activity change, negative = viability loss” value is 2.14%.

In the case of `COc1ccc(C(=O)N/N=C/c2ccc(OC)c(CN3CCN(c4ccc(F)cc4)CC3)c2)cc1`, the “activity change, negative = viability loss” value is 12.1%.

Regarding `CCCCn1cnc2c(c(-c3ccccc3)c(-c3ccccc3)n2Cc2ccco2)c1=N`, the “activity change, negative = viability loss” value was 24.8%.

As for `FC(F)(F)c1nnc2c(Sc3ccccc3)nc3ccc(Cl)cc3n12`, the “activity change, negative = viability loss” value was 5.88%.

Take `C=C1C2(C(=O)Nc3ccc(SC(F)F)cc3)CCC(C2)C1(C)C` (stereo not given): the “activity change, negative = viability loss” value was 7.53%.

In the case of `COc1ccc(O)c(/C=N/NC(=O)c2ccc(N3CCCC3=O)cc2)c1`, the “activity change, negative = viability loss” value was -1.23%.

Take `O=C(Nc1cccc(F)c1)N1CCCCN2[C@@H](CO)[C@H](c3ccc(C#Cc4ccccc4)cc3)[C@@H]2C1`: the “activity change, negative = viability loss” value is 12.2%.

Take `C[C@@H]1CCCCO[C@@H](CN(C)Cc2ccc3c(c2)OCO3)[C@H](C)CN([C@@H](C)CO)C(=O)c2cc(NC(=O)Nc3ccc(C(F)(F)F)cc3)ccc2O1`: the “activity change, negative = viability loss” value was 10.9%.

Consider `CC(C)=CCC/C(C)=C/CNC(=O)C[C@H]1C[C@H](C(=O)N2CCOCC2)[C@@]2(C)c3[nH]c4ccc(Cl)cc4c3CCN2C1=O`, for which the “activity change, negative = viability loss” value is 5.42%.

Take `C#CCN(C[C@H]1[C@H](OC(=O)Nc2c(C)noc2C)[C@H](OC(=O)Nc2c(C)noc2C)C[C@@H](C(=O)OC)[C@H]1C(=O)OC)S(=O)(=O)c1ccc(C)cc1`: the “activity change, negative = viability loss” value is 7.17%.

For the molecule `O=C(NCCC1CCCCN1S(=O)(=O)c1ccc(Cl)cc1)C(=O)NCc1ccncc1` (stereo not given), the “activity change, negative = viability loss” value was 11.6%.

For the molecule `C[C@H]1CCCCO[C@@H](CN(C)Cc2ccc(C(F)(F)F)cc2)[C@@H](C)CN([C@@H](C)CO)C(=O)c2cc(NS(=O)(=O)c3ccc(Cl)cc3)ccc2O1`, the “activity change, negative = viability loss” value was 15.7%.

As for `O=C(NCc1cccnc1)/C(=C\c1ccc(-c2ccc(Cl)c(Cl)c2)o1)S(=O)(=O)c1ccccc1`, the “activity change, negative = viability loss” value was 18.4%.

For `C=CC(=O)N1C/C(=C/c2ccc(Cl)cc2)C(=O)/C(=C\c2ccc(Cl)cc2)C1`, the “activity change, negative = viability loss” value is 12.8%.

For the molecule `CCc1ccc2[nH]c3nc(N/N=C/c4ccc(O)cc4O)nnc3c2c1`, the “activity change, negative = viability loss” value is 13.3%.

Turning to `COc1ccc(-c2cc(-c3ccccc3)c(C#N)c(S(C)(=O)=O)n2)cc1`, the “activity change, negative = viability loss” value was 9.92%.

With `COc1ccccc1N1CCN(Cc2cc(Br)c(O)c3ncccc23)CC1`, the “activity change, negative = viability loss” value was 14.2%.

For the molecule `O=C(Nc1cccc(C2=NCCN2)c1)Nc1cccc(C2=NCCN2)c1`, the “activity change, negative = viability loss” value was 10.9%.

Regarding `Cc1ccc(S(=O)(=O)CCC(=O)c2ccc(O)cc2O)cc1`, the “activity change, negative = viability loss” value was 8.26%.

For `CCN(c1nc(N)c(C(=O)N=C(N)N)nc1Cl)C(C)C`, the “activity change, negative = viability loss” value is 13.1%.

As for `O=C1c2c(O)ccc(O)c2C(=O)c2c(NCCNCCO)ccc(NCCNCCO)c21`, the “activity change, negative = viability loss” value was 10.7%.

Turning to `COc1ccc(COC(=O)c2cc([N+](=O)[O-])ccc2N2CCOCC2)cc1F`, the “activity change, negative = viability loss” value was 4.26%.

For the molecule `O=C(N/N=C/c1ccc(O)cc1)c1[nH]c2ccc(Br)cc2c1-c1ccccc1`, the “activity change, negative = viability loss” value is 15.9%.

Consider `N#Cc1ccc(NC(=O)COC(=O)C2CCC2)cc1`, for which the “activity change, negative = viability loss” value is 4.28%.

For the molecule `CN(Cc1ccccc1)N=Nc1nc[nH]c1C(N)=O`, the “activity change, negative = viability loss” value is 6.94%.

On to `Cc1ccc(S(=O)(=O)c2nc(S(=O)(=O)c3ccccc3)sc2N2CCN(C)CC2)cc1`, for which the “activity change, negative = viability loss” value was 5.73%.

In the case of `C=C1C(=O)[C@@]23[C@H](O)C[C@@H]4C(C)(C)CC[C@H](O)[C@@]4(C)[C@@H]2CC[C@@H]1[C@H]3O`, the “activity change, negative = viability loss” value was 16%.

On to `O=C(Nc1cccc(NC(=O)c2ccccc2Cl)c1)c1ccc([N+](=O)[O-])o1`, for which the “activity change, negative = viability loss” value was 6.88%.

As for `O=C(C[C@@H]1C[C@H]2c3cc(NS(=O)(=O)c4ccc(F)cc4)ccc3O[C@H]2[C@@H](CO)O1)NCc1ccc(Oc2ccccc2)cc1`, the “activity change, negative = viability loss” value was 13.8%.

As for `CC(C)OCCCNC(=O)c1cccc(NC(=O)c2ccccc2)c1`, the “activity change, negative = viability loss” value was 7.73%.

On to `Cc1ccc(C)c(N2CCN(C(=O)CCCCCn3c(=S)[nH]c4ccc(N5CCOCC5)cc4c3=O)CC2)c1`, for which the “activity change, negative = viability loss” value was 17.3%.
